In PubChem BioAssay (NCI):
About 79,000 compounds went through this panel and 15% of them were active in at least one assay; those are over-represented in the sample as a whole. Values without a mark were called inactive. Active and inactive are the calls of the source. No stated cut-off is given here; in the data, active means growth inhibition above about 70%; inactive means the rest.

What was measured:
[1] = NCI Yeast Anticancer Drug Screen. Data for the rad50 strain (AID 155);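 further: 0% = growth of vehicle-only cultures of the same strain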; settings: S. cerevisiae rad50 strain growth inhibition; at 50.0 µM; stronger effect = higher value
Summary of the method: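 Yeast carrying a defined DNA repair defect were exposed to test compounds, and growth was compared with vehicle-treated controls to give percent inhibition.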

[2] = NCI Yeast Anticancer Drug Screen. Data for the mec2-1 strain (AID 157); settings: S. cerevisiae mec2-1 strain, at 50.0 µM, stronger effect = higher value
Summary of the method: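 mec2-1 yeast strain, carrying an alteration in DNA damage repair or cell cycle control, was exposed to compounds; growth inhibition was measured relative to vehicle-treated controls.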

[3] = NCI Yeast Anticancer Drug Screen. Data for the sgs1 mgt1 strain (AID 161);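 further: 0% = growth of cultures given vehicle only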; settings: S. cerevisiae sgs1 mgt1 strain, at 50.0 µM, stronger effect = higher value
Summary of the method: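 Percent growth inhibition was derived by comparing compound-exposed mutant yeast with vehicle-exposed cultures. The strain carries alterations in DNA damage repair.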

[4] = NCI Yeast Anticancer Drug Screen. Data for the cln2 rad14 strain (AID 165);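 further: 0% = growth equal to vehicle treated cultures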; settings: S. cerevisiae cln2 rad14 strain, at 50.0 µM, stronger effect = higher value
Summary of the method: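 Yeast carrying cln2 and rad14 alterations (cell cycle control and DNA damage repair) were exposed to compounds. Growth inhibition was measured against vehicle-treated controls.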

[5] = NCI Yeast Anticancer Drug Screen. Data for the bub3 strain (AID 167); settings: S. cerevisiae bub3 mutant strain, at 50.0 µM, stronger effect = higher value
Summary of the method: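 Compounds were applied to a genetically altered yeast strain carrying a cell-cycle control defect. Growth inhibition was scored against vehicle-treated controls.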

[6] = NCI Yeast Anticancer Drug Screen. Data for the mlh1 rad18 strain (AID 175); settings: S. cerevisiae mlh1 rad18 strain growth inhibition; at 50.0 µM; stronger effect = higher value
Summary of the method: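 Growth inhibition of the yeast strain was measured after compound exposure and expressed relative to vehicle-treated controls. The strain carries defined defects in DNA damage repair.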

SMILES	growth inhibition [1]	growth inhibition [2]	growth inhibition [3]	growth inhibition [4]	growth inhibition [5]	growth inhibition [6]
Nc1cnccc1NCC(O)c1ccccc1 (stereo unspecified)	9.95%	-5.9%	-6.65%	-15.6%	-1.5%	-8.6%
CC(C)C(O)C(C)(C)C(O)C#N (stereo unspecified)	18.1%	-1.2%	-0.1%	-2.45%	0.4%	7.7%
CCc1ccc2c(c1)CCC(=O)O2	0.5%	-15.2%	-4.8%	-23.7%	-13.9%	-7.65%
CC1=CC(C)(C)Nc2ccccc21	-0.25%	-5.6%	-8.95%	-3.95%	6.95%	8.45%
CCC[n+]1ccccc1C	-0.95%	19.4%	-4.3%	1.35%	7.9%	3.65%
O=C(O)c1ccc(C2COc3ccc(Cl)cc3C2)cc1 (stereo unspecified)	-10.8%	-19.8%	-23.8%	4.7%	-19.2%	-24.2%
O=C1C(c2ccccc2)=C2c3ccccc3-c3ccccc3C2(O)C1c1ccccc1 (stereo unspecified)	91.8% (active)	94.8% (active)	94.4% (active)	91.5% (active)	90.9% (active)	94.2% (active)
CCOC(=O)c1nc2ccc(C(F)(F)F)cc2nc1NCc1ccc(OC)c(OC)c1	5.7%	6.65%	-28%	-13.1%	-23.5%	-24.8%
CCOC(=O)c1ncn2c1[nH]c(=S)c1ccccc12	-14.8%	-19.1%	-11.2%	-0.95%	-17.9%	-2.05%
Cc1nc2ccccc2c(Br)c1Br	14.5%	7.35%	3.55%	11.2%	-4.05%	6.5%
CCCCn1cnc2c(N)ncnc21	-0.05%	-7.75%	-5.45%	-18.1%	1.45%	-15.5%
CCOC(=O)C1CCCCN1C(=O)OCc1ccccc1 (stereo unspecified)	-6.95%	-1.75%	0.75%	-8.05%	20.9%	-42.3%
C=CCN(CC=C)P(=O)(N(CC=C)CC=C)N(CC=C)CC=C	22.3%	8.9%	16.4%	0.15%	17.6%	21.4%
O=[N+]([O-])c1cc2c3ccccc3c([N+](=O)[O-])cc2c2ccccc12	-10.2%	-14.8%	-8.6%	-15.2%	-10.5%	10.7%
CC(=O)OCC(=O)[C@@]1(O)CC[C@H]2[C@@H]3C[C@H](Cl)C4=CC(=O)C=C[C@]4(C)[C@H]3C(=O)C[C@@]21C	15.4%	3%	47.5%	49.5%	-7.75%	39.5%
O=C(O)c1c(O)cc(=O)oc1-c1ccccc1Cl	-17.4%	-23.2%	-17.4%	-13.6%	-18.9%	-16.9%
CCc1c(O)c2c(c(O)c1C(C)=O)C(=O)c1c(cc(O)c(C(=O)O)c1C(=O)O)C2=O	-3.15%	9.8%	24.2%	10.2%	20.3%	12.8%
Cc1ccc(C)c2c(CC(=O)O)c[nH]c12	-4.35%	-11.2%	-5.9%	-15.6%	6.05%	-2.5%
CC(NC(=O)C(Cc1ccc(OC(=O)c2ccccc2)cc1)NC(=O)OC(C)(C)C)C(=O)NCC(=O)NC(Cc1ccccc1)NC(=O)OCc1ccccc1 (stereo unspecified)	-11.7%	-24.6%	-27.7%	7.35%	-25.4%	-8.95%
O=c1n(-c2ccccc2)c(=O)n2c(=O)n(-c3ccccc3)c(=O)n12	-23.4%	-1.55%	-10.7%	-44.9%	-9%	1.15%
CC(O)C1OC(O)C2OC(C)(C)OC12 (stereo unspecified)	20.1%	17.4%	16.4%	-4.35%	14.6%	7.9%
